The nature of assay [1]: Primary qHTS for inhibitors of nuclear receptor binding SET domain protein 2 (NSD2) in an isogenic RCH-ACV NSD2 p.E1099K mutant (9B) (AID 1645876; active = well fitted inhibition curve with a large enough effect; also: nearly all actives have a fitted effect of over 70% in size). In general terms: qHTS replaces the single test concentration by a dilution series.
Assay [2] in a line: qHTS drug screen for cell cycle checkpoint inhibitors in PARPi-resistant BRCA-mutant ovarian cancer cell lines. (AID 1963452). As to conditions: PEO1/OlaR viability, CellTiter-Glo luminescence, 96 h; for Z-AUC: stronger effect = lower value. Summed up: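 PEO1, PEO4 and PEO1/OlaR ovarian cancer cells, 600 per well, exposed 96 h at 37C to a dilution series. Viability read by CellTiter-Glo luminescence, normalized to DMSO and empty wells; activity summarized as Z-AUC.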

The structures appear in SMILES notation. Inconclusive results are not listed. Calls of active or inactive are those of the source. Unless noted, calls follow the shape of the full dose curve.
Potency is read from the fitted curve at half-maximal effect.

For `COC(=O)[C@]12CCC(C)(C)C[C@H]1[C@H]1C(=O)C=C3[C@@]4(C)C=C(C#N)C(=O)C(C)(C)[C@@H]4CC[C@@]3(C)[C@]1(C)CC2`, the Potency in assay [1] was 8.33 µM (active). In addition, the Z-AUC in assay [2] (PEO1 parental Z-AUC) was -0.983; in assay [2] (PEO4 Z-AUC), -1.45; in assay [2], 0.111 (inactive).
Take `CC1(C)CC[C@]2(NC(=O)C(C)(F)F)CC[C@]3(C)[C@H](C(=O)C=C4[C@@]5(C)C=C(C#N)C(=O)C(C)(C)[C@@H]5CC[C@]43C)[C@@H]2C1`: the Potency in assay [1] was 9.34 µM (active); in assay [2], 1.38 µM (active). Also, the figures for the Z-AUC in assay [2] (PEO1 parental Z-AUC) and in assay [2] (PEO4 Z-AUC) were -1.7 and -2.21, respectively.

Source of the values: PubChem BioAssay (NCATS).
